Calb biofilm kill: clotrimazole potentiators killing Candida biofilms, primary screen, with clotrimazole, Alamar Blue. C. albicans biofilm + clotrimazole. inhibition, % at 6 µM. 85,000 tested, 0.14% active;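 active = inhibition above 20%; inactive = inhibition below 20%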;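 note: preformed 24 hr biofilms exposed to compound for 48 hr; 0% = biofilm without compound and 100% = blank killed by clotrimazole plus chlorhexidine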
EphB4 antag: EphB4-ephrin-B2 interaction antagonists, primary screen, biochemical, TNYL-RAW peptide probe, fluorescence polarization | Ephrin type-B receptor 4 (Homo sapiens), P54760 | EphB4 LBD / TNYL-RAW-Alexa532 peptide | inhibition, % at 7 µM | 97,000 tested, 0.15% active;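 active = inhibition above the screen-wide mean inhibition plus 3 SD, cut at about 15% in these data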;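 note: 0% = DMSO wells and 100% = excess unlabeled TNYL-RAW peptide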
PostGolgi yeast: phenotypic screen on post-Golgi transport, primary screen | post-Golgi transport phenotypic cell assay | inhibition, % at 10 µM | 98,000 tested, 0.9% active;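 note: yeast cells grown in 1536-well plates; yeast grown about 18 h at 30C before absorbance read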
PostGolgi ctrl: growth inhibition of yeast control strain, primary screen, counter-screen for post-Golgi transport modulator project. efflux-deficient yeast background strain, growth absorbance A615, 16 h. inhibition, % at 10 µM. 98,000 tested, 5% active. AID 738, 2007
Starred values were filed as active, the others as inactive; . = no result shown. Most compounds without a hit are left out; they make up all but 5.2% or so of the library. Cut-off read from the data, not from the text of the source, unless noted: active = inhibition above about 30%; inactive = the rest.

SMILES | Calb biofilm kill | EphB4 antag | PostGolgi yeast | PostGolgi ctrl
O=[N+]([O-])c1cccc(-c2ccc(/C=N/NC(=S)Nc3ccccc3)o2)c1 | . | 7 | -13 | 48*
COc1ccc(-c2nnc(SCc3c(C)noc3C)n2N)cc1OC | 8 | -3 | -2 | 24
Cc1cc(C)c(S(=O)(=O)N2CCCCC2)c(C)c1N(C)S(=O)(=O)c1ccccc1 | . | -7 | 3 | 10
CCC(C)c1ccc(OCCN2CCCC2)cc1 (stereo not drawn) | -3 | 2 | 7 | 36*
COc1cc(S(=O)(=O)NC2CCCCC2C)ccc1Cl (stereo not drawn) | -3 | 5 | -3 | 49*
Cc1cc(C)nc(N/N=C/C(Cl)=C/c2ccccc2)n1 | . | 5 | 31* | -1
O=C(NCc1cccc(Cl)c1)c1cnn2c1NC(c1ccco1)CC2C(F)(F)F (stereo not drawn) | 7 | -4 | -3 | 16
Nc1c(C(=O)Nc2ccc(F)cc2)sc2nc(-c3ccco3)ccc12 | -3 | 4 | -2 | 40*
N#C/C(=C/c1ccc(N2CCCCCC2)o1)c1ccc(F)cc1 | 7 | 5 | 30* | 5
CC1CCN(c2nc3c(c(=O)n(C)c(=O)n3C)n2CCSc2nc3ccccc3s2)CC1 | 0 | 0 | 16 | 36*
O=C(Nc1ncnc2sc3c(c12)CCCCC3)c1ccccc1 | -4 | 3 | 48* | 33*
c1ccc2c(c1)Cc1cc(CN3CCOCC3)ccc1-2 | 8 | 4 | -11 | 1
Cc1ccc(O)c(-c2cc(C(=O)NCc3ccncc3)[nH]n2)c1 | 8 | 0 | 6 | -2
CC(=O)c1ccc(N2CCN(C(=O)COc3ccccc3F)CC2)c(F)c1 | 7 | 0 | . | .
COc1ccc(C(=O)Nc2ccc(Cl)cc2C(=O)N2CCCC(C)C2)cc1 (stereo not drawn) | . | 4 | 65* | 16
Cc1nn(-c2cc(N3CCOCC3)ccc2[N+](=O)[O-])c(=O)c2ccccc12 | -2 | 0 | 1 | 7
CC1CCCN(S(=O)(=O)c2ccc(NC(=O)CCN3C(=O)c4ccccc4C3=O)cc2)C1 (stereo not drawn) | 8 | 2 | 42* | 18
O=S(=O)(Nc1nc2ccc(S(=O)(=O)N3CCCC3)cc2s1)c1ccc(F)cc1 | 6 | -3 | -8 | 9
CCCOc1ccccc1N/C(=N/c1nc(C)cc(C)n1)NC(=O)COc1ccc(OC)cc1 | 2 | 2 | 40* | 7
CC1Cc2ccccc2N1C(=O)CSc1nnc(Cc2ccccc2)n1CCc1ccccc1 (stereo not drawn) | . | 0 | -1 | 19
CCc1cc2c(=O)c(-c3nc4ccccc4[nH]3)coc2cc1OC(=O)N1CCOCC1 | . | -1 | 31* | 3
CCOC(=O)N1CCN(C(=O)Cc2ccsc2)CC1 | 4 | -4 | -7 | 9
CCN1CCN(Cc2nc3c(c(=O)n(C)c(=O)n3C)n2Cc2ccccc2Cl)CC1 | -4 | -1 | 3 | 31*
CCOC(=O)c1c(-c2ccc(OC)cc2)csc1NC(=O)CNCc1ccco1 | . | 0 | 1 | 85*
Cc1cc(C)cc(N(CC(=O)NCCSc2ccccn2)S(=O)(=O)c2ccccc2)c1 | . | -2 | -3 | 31*
SMILES | Calb biofilm kill | EphB4 antag | PostGolgi yeast | PostGolgi ctrl
COc1ccc(N2C(=O)CC(NCc3ccc(F)cc3)C2=O)cc1 (stereo not drawn) | 10 | -3 | . | .
CCOC(=O)c1c(-c2ccc(OC)cc2)csc1NC(=O)CCN1C(=O)c2ccccc2C1=O | . | 1 | 5 | 8
O=C(CSc1nc2ccccc2o1)Nc1nc2ccc(Br)cc2s1 | . | -1 | 11 | -5
CC1CCN(S(=O)(=O)c2ccc3ccccc3c2)CC1 | 4 | 3 | 5 | 34*
CCOC(=O)C(CC)(CC)/C(C)=N/NC(=O)CC#N | 3 | 4 | 5 | 2
c1cnn(-c2nc(N3CCOCC3)nc(N3CCOCC3)n2)c1 | 7 | -4 | 4 | 19
O=C(Nc1ccccc1Oc1ccccc1)c1ccc(Br)o1 | 11 | 13 | 3 | 51*
O=C(c1ccc(Br)o1)N(Cc1ccccc1)c1ccccn1 | 6 | -2 | 3 | 6
COc1ccc(N2Nc3n[nH]c(N)c3N2)cc1 | 4 | 1 | . | .
COc1cc(OC)c(-c2nn3c(-c4ccco4)nnc3s2)cc1OC | 4 | 2 | 4 | 34*
COc1ccccc1NC(=S)NNC(=O)c1nn(C)cc1Cl | . | -2 | 0 | 6
Cn1nc(C(=O)N2CCCC2)c2ccccc2c1=O | 3 | 2 | -3 | 30*
Cc1ccc(S(=O)(=O)c2nc(Nc3nccs3)sc2Cl)cc1 | -4 | -2 | -9 | 52*
NC(=O)c1cccn1Cc1ccccc1Cl | . | 2 | -1 | 2
CCOC(=O)Cn1nc(-c2ccc(Cl)cc2)ccc1=O | . | -2 | -4 | 36*
N/C(Cc1ccc([N+](=O)[O-])cc1)=N\OC(=O)C(c1ccccc1)c1ccccc1 | . | 2 | -10 | 33*
O=C(COC(=O)CC12CC3CC(CC(C3)C1)C2)Nc1ncc(Cl)cc1Cl | 6 | -2 | -3 | 37*
CN1C(=O)/C(=C2\SC(N3CCCCCC3)=NC2=O)c2ccccc21 | -1 | 0 | 6 | 42*
O=C(Cn1ncc2c(=O)oc3ccccc3c21)N1CCc2ccccc2C1 | 22* | . | -1 | -16
O=C(OCCN1C(=O)c2ccccc2C1=O)c1cccc(OC(F)F)c1 | 8 | 2 | 2 | 36*
O=C(Cn1nnc2c(cnn2-c2ccccc2)c1=O)N1CCN(c2ccccc2F)CC1 | 2 | 7 | -5 | 37*
C=CC[n+]1c(-c2ccc(OC)c(OC)c2)csc1NNC(=O)Nc1ccccc1 | 3 | 3 | -2 | 12
CC(=O)N1N=C(c2ccc(C)cc2)OC1c1ccc(C(C)C)cc1 (stereo not drawn) | 5 | 5 | -9 | 15
CCn1cnc2c1c(=O)n(Cc1nnc3n1-c1ccccc1SC3)c(=O)n2Cc1ccccc1 | 4 | -5 | 2 | 0
CN1C(=O)Cc2cc(S(=O)(=O)N3CCOCC3)ccc21 | 8 | -7 | 2 | 51*
SMILES | Calb biofilm kill | EphB4 antag | PostGolgi yeast | PostGolgi ctrl
CCOc1cc(N2CCOCC2)c(OCC)cc1NC(=O)Cc1cccc(OC)c1 | 7 | 2 | -2 | 3
O=C(CN1CCN(c2ncccn2)CC1)NCCC1=CCCCC1 | 8 | -1 | 17 | 4
C/C=C/Cn1c(SC)nc2c1c(=O)[nH]c(=O)n2C | 7 | . | -11 | -7
Cc1cc(/C=N/NC(=O)c2cccc([N+](=O)[O-])c2)c(C)n1-c1ccc(Cl)cc1Cl | . | -2 | 34* | 14
O=C1c2ccccc2NC(c2ccc(Cl)cc2Cl)N1O (stereo not drawn) | 7 | 3 | 3 | 11
CC(C)(C)c1ccc(C2C3=C(CCCC3=O)NC3=C2C(=O)c2ccccc23)cc1 (stereo not drawn) | . | -1 | -18 | 32*
COC(=O)c1ccc(-n2nnnc2SCC(=O)Nc2ccccc2C(=O)OC)cc1 | . | -3 | 25 | 37*
CCC(C)NC(=O)C1CCN(S(=O)(=O)c2cccs2)CC1 (stereo not drawn) | . | 5 | -3 | 3

Source: PubChem
